Among the data in PubChem BioAssay (NCI) are growth inhibition values, retold here.

The structures appear in SMILES notation. Compounds without any hit were thinned out: in the full panel of roughly 79,000, 15% have a hit. Unmarked numbers belong to inactive results. Activity calls are given as the source filed them. No stated cut-off is given here; in the data, active means growth inhibition above about 70%; inactive means the rest.

A short description of this test: NCI Yeast Anticancer Drug Screen. Data for the rad50 strain (AID 155).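 Further: 0% = growth of vehicle-only cultures of the same strain.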 As to conditions: S. cerevisiae rad50 strain growth inhibition; at 50.0 µM; stronger effect = higher value. In short, it runs like this:
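Relative growth inhibition (compound vs vehicle) was measured in yeast with a defined repair-gene alteration.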
For `ON1c2ccccc2-c2ccccc2C1(c1ccccc1)c1ccccc1`, the growth inhibition was 95.8% (active).

For `COc1ccc2c(c1O)-c1cccc3c1C(C2)N(CCOCCCl)CC3` (stereo not given), the growth inhibition is 28.4%.

For `ClC/C(=N\N1CCCCCC1)c1ccccc1`, the growth inhibition is -7.8%.

With `CN(C)CSCCO`, the growth inhibition is -2.8%.

Regarding `CCOC(=O)NN(C(=O)OCC)c1c(NN)n(C)c(=O)n(C)c1=O`, the growth inhibition is 2.7%.

For `N#C/C(=C\c1cccs1)C(=O)c1ccco1`, the growth inhibition was 10.2%.

Consider `CC(C)N1CN(C(C(=O)N[C@@H]2C(=O)N3C2SC(C)(C)C3C(=O)O)c2ccccc2)CSC1=S` (stereo not given in full), for which the growth inhibition was 48.8%.

For the molecule `O=C1OCC/C1=C1/Nc2ccccc2NC1=O`, the growth inhibition was -13.1%.

Regarding `CC1(C)CN(CCO)C(C)(C)CN1CCO`, the growth inhibition is 13.4%.

For `C/C(=N\NC(=O)C(N)=O)c1c(O)cc(C)oc1=O`, the growth inhibition was -29.1%.

As to `Cc1ccc(/C=C/C(=N/NC(=O)c2ccccc2)C(C)CN(C)C)cc1` (stereo not given), the growth inhibition is 6.6%.

As to `CCCN(CCC#N)C(=S)Nc1ccc(C)c(C)c1`, the growth inhibition was -13.1%.

Turning to `OCc1ccc(CO)cc1`, the growth inhibition was 18.4%.

As for `C[C@]12C(=O)C=CCC1=CC[C@@H]1[C@@H]2[C@H]2CC3(O)C(=O)O[C@@]4(C)[C@H]5C[C@@]6(C)[C@@H]7[C@@]2(O)[C@]1(OC[C@H]6C(=O)O5)O[C@]734` (stereo not given in full), the growth inhibition is 9.6%.

Regarding `COC(=O)C(=O)C(/C=N/C(=S)NC1CCCCC1)=C(\O)c1ccc(F)cc1`, the growth inhibition was -32.3%.

As for `CCCCCCCCCCS(=O)(=O)CC(=O)O`, the growth inhibition was 3.8%.

On to `CC(=O)Nc1ccc(N(C)C)c(C)c1`, for which the growth inhibition was -6.65%.

As for `O=C1OC(c2cccc([N+](=O)[O-])c2)=N/C1=C\c1ccccc1`, the growth inhibition was 17.2%.

Regarding `C[Si](C)(C)N1CCCC1`, the growth inhibition was -22.1%.

For `CC1(c2ccccc2)OC1(C)c1ccccc1` (stereo not given), the growth inhibition was 5.7%.

For the molecule `CCCCN(CCO)CC(O)Cn1cnc2c(N)ncnc21` (stereo not given), the growth inhibition was 17.4%.

As for `Cc1nn(C(=O)c2ccc(Cl)cc2)c2c1C(c1ccco1)SC(N)=N2` (stereo not given), the growth inhibition was -28.6%.

In the case of `O=c1[nH]c(Nc2ccc(F)c(Cl)c2)nc2nc[nH]c12`, the growth inhibition was 4.4%.

Take `CC[n+]1ccccc1Br`: the growth inhibition is 19.2%.

In the case of `CN(C)c1ccc(/C=C/C(=O)/C=C/c2ccc(N(C)C)cc2)cc1`, the growth inhibition is -13.5%.

In the case of `CC1N=C(SCC(=O)c2ccc(Cl)cc2)N2C(C)N=C(SCC(=O)c3ccc(Cl)cc3)N12` (stereo not given), the growth inhibition is -0.65%.

For `CCOc1ccc(/C=C2\N=C(c3ccc([N+](=O)[O-])cc3)OC2=O)cc1`, the growth inhibition was 11.2%.

Consider `NC(N)=N/N=C(/c1nc2ccc([N+](=O)[O-])cc2[nH]c1=O)C(O)c1ccco1` (stereo not given), for which the growth inhibition is 10.1%.

Regarding `Cc1cc2c(cc1C=O)C(C)(C)CCC2`, the growth inhibition is 9.75%.

Take `CCOc1cc(/C=N/NC(=O)C(O)C(O)C(O)C(O)CO)ccc1O` (stereo not given): the growth inhibition is 1.5%.

For the molecule `CC(=O)N1N=C(c2ccc(OCC(O)CN3CCN(CC(O)COc4ccc(C5=NN(C(C)=O)C(c6ccccc6)C5)cc4)CC3)cc2)CC1c1ccccc1` (stereo not given), the growth inhibition was -30.6%.

As to `CC(=O)Oc1cccn2c(C(=O)C(=O)c3ccc4c(OC(C)=O)cccn34)ccc12`, the growth inhibition was 5.15%.

For the molecule `CNC(=O)N(CC1CCCCC1)c1nc2c(=O)n(C)c(=O)[nH]c2s1`, the growth inhibition is -4.75%.

As to `O=C(O)c1ccc(Cl)c2ncccc12`, the growth inhibition is 5.3%.

Consider `O=C(O)C1(Nc2ccc(Cl)cc2)CCCC1`, for which the growth inhibition was 14.3%.

Take `NC1=Nc2cc(Cl)ccc2Sc2nc3ccccc3n21`: the growth inhibition is -18.4%.

Take `COc1ccc(/C=C2\CCCC3=C2NC(=S)NC3c2ccc(OC)cc2)cc1` (stereo not given): the growth inhibition is 24.8%.

Take `CCOCC(=O)O`: the growth inhibition was -15.1%.

Take `CC(=O)N=c1ccc2nc(N)nn(O)c-2c1`: the growth inhibition is 9.5%.

As to `C=CCc1nc2c([nH]1)c(=O)n(C)c(=O)n2C`, the growth inhibition was 33.5%.
